Screens from PubChem BioAssay.
This is a sample that favours compounds with a hit; in the whole collection about 3.9% have one here.
BoNT-A LC inh2 = BoNT A light chain protease inhibition | multiplex microsphere protease substrate cleavage, flow cytometry | inhibition, % at 10 µM | 0.17% of 360,000 active | AID 588499; note: plate controls were buffer without enzyme for full effect and enzyme alone for no effect
MazF activator = activators of E. coli MazEF toxin-antitoxin RNase; P0AE70; FAM/BHQ RNA-DNA oligo cleavage fluorescence, 5 h; activation, % at 20 µM; AID 504720; 0.32% of 350,000 active; in the data active = activation above about 50%
Vc quorum ag = inducers of Vibrio cholerae quorum light production without autoinducers. 0.16% of 350,000 active. V. cholerae BH1578 lux reporter, luminescence, 6 h. activation, % at 18.7 µM; in the data active = activation mostly above about 9.7%, no sharp cut-off; inconclusive = no clear call, values can overlap the other calls; inactive = mostly below about 3.7%
Anthrax LF inh2 = blocks Bacillus anthracis lethal factor protease; P15917; multiplex microsphere protease cleavage assay, LF; inhibition, % at 10 µM; 0.12% of 360,000 active; note: plate controls were buffer without enzyme for full effect and enzyme alone for no effect
BoNT F protease = blocks Botulinum neurotoxin F light chain protease. inhibition, % at 10 µM. AID 588497. 0.22% of 360,000 active. Multiplex microsphere protease cleavage assay, flow cytometry; in the data active = inhibition above about 35%, passing the limit was not always enough; inconclusive = no clear call, values can overlap the other calls; note: plate controls were buffer without enzyme for full effect and enzyme alone for no effect
Bead autofluor = compound fluorescence in toxin protease inhibitor counterscreen | compound autofluorescence counterscreen, microsphere flow cytometry; stronger effect = higher value | fluorescence intensity (no concentration beside the values) | 3.1% of 360,000 active | AID 624483; in the data active = fluorescence intensity above about 16000; inconclusive = no clear call, values can overlap the other calls
Starred values were filed as active, the others as inactive; i = inactive; ? = inconclusive; . = no result given. Cut-off read from the data, not from the text of the source, unless noted: active = inhibition above about 30%; inconclusive = no clear call, values can overlap the other calls; inactive = below that.

SMILES	BoNT-A LC inh2	MazF activator	Vc quorum ag	Anthrax LF inh2	BoNT F protease	Bead autofluor
COc1ccc(N(CC(=O)NCc2ccc(F)cc2)S(=O)(=O)c2c(C)noc2C)cc1	0	-2	i	-1	1	5594
Cc1cccc(NC(=O)c2sc3nc(-c4ccccc4)cn3c2C)n1	2	-8	-1	5	2	12530
Cc1cccn2c(=O)c3cc(C(=O)NCc4ccco4)c(=N)n(C(C)C)c3nc12	2	10	-4	2	-3	16268*
CCCCCn1c(SCc2ccncc2)nc2cc(C(=O)NCc3ccco3)ccc2c1=O	?	-16	-2	-9	2	19744*
O=C1CN(C(=O)CSc2nnnn2-c2ccc(Cl)cc2)c2ccccc2N1	?	0	i	-2	3	21884*
CCc1c(C)n2nc(C)cc2[nH]c1=O	2	-12	5	-3	1	22318*
CCCCCCCn1c(=N)n(CC(=O)c2ccco2)c2ccccc21	8	24	i	72*	i	?
O=C(NC12CC3CC(CC(C3)C1)C2)OCCNC1CCCCC1	5	6	0	0	?	3946
Cc1cnn(CCC(=O)NNC(=S)Nc2ccccc2)c1	-1	-1	i	0	-1	22734*
CCNc1ccc(Br)cc(C(=O)/C=C/c2c(Cl)cccc2Cl)c1=O	59*	3	0	29	16	6714
Cc1cc(Br)cn2c(Cc3ccsc3)c(C(C)(C)C)nc12	8	.	.	15	-10	5647
COc1ccc(Cl)cc1NC(=O)c1cccc(S(=O)(=O)Nc2c(C)n(C)n(-c3ccccc3)c2=O)c1	.	-2	.	.	.	.
COc1ccccc1N(CC(=O)NC(C)(C)C)C(=O)Cn1nnc(-c2ccc(C)o2)n1	0	-6	0	-7	8	9620
Cc1cc(Oc2ccc([N+](=O)[O-])cc2)nc(N2CCOCC2)n1	-8	-3	0	-7	?	3733
c1ccc(-c2csc(-n3cnnn3)n2)cc1	2	-10	-11	0	5	21991*
CC(C)NC(=O)Cn1c(SCC(=O)N2CCc3ccccc3C2)nc2ccccc21	-3	-1	i	-1	-7	20580*
Cc1ccc2nc(-c3cccc(NC(=O)c4ccc5c(c4)OCCO5)c3)oc2c1	?	-47	1	-5	-4	21708*
O=C(N/N=C/c1ccc(Cl)cc1Cl)c1cccc(F)c1	0	9	i	-1	1	22364*
COc1cccc2cc(C(=O)CC3(O)C(=O)N(Cc4ccccc4)c4ccccc43)c(=O)oc12 (centres undefined)	0	6	-6	-3	-1	20419*
O=C(O)CCC(=O)N1CCc2cc(S(=O)(=O)NC3CCCC3)ccc21	-2	-10	i	2	-3	21391*
CCOc1cc(C2C(C(=O)OCC(C)C)=C(C)N=C3SCCC(=O)N32)ccc1OC(C)=O (centres undefined)	0	-4	3	4	-6	4326
Cc1nn(-c2ccccc2)c(C)c1C1C(C#N)=C(N)Oc2n[nH]c(C)c21 (centres undefined)	4	2	-1	5	36*	3695
Nc1nc(Nc2cccc(F)c2)nc(NCc2ccco2)c1[N+](=O)[O-]	.	66*	-1	.	.	.
Cc1ccc2[nH]c(O)c(N=Nc3ccccc3C)c2c1	0	6	0	1	3	6144
CCCCn1c(O)c(C(CC)=NCc2cc(OC)cc(OC)c2)c(=O)[nH]c1=O	0	1	-2	-2	1	22230*
C=C(C)C1CC=C(C)C(=NNC(=O)c2ccncc2)C1 (centres undefined)	-1	11	i	3	-4	4028
Cc1nc2cc(NC(=O)CS(=O)(=O)c3ccc(F)cc3)ccc2s1	0	4	1	4	-6	5254
CN(C)Cc1cn(CCC(=O)O)c2ccccc12	-1	1	i	1	-6	24504*
CCOC(=O)[C@@H]1[C@H]2COc3ccc(Br)cc3[C@H]2N2C(=O)N(c3ccc(C(F)(F)F)cc3)C(=O)[C@]12C	0	-9	-1	-5	-3	3498
COc1ccccc1CNS(=O)(=O)c1ccc(-n2cnnn2)c(OC)c1	-1	2	i	-9	-13	4252
